From PubChem BioAssay AID2796 (The Scripps Research Institute Molecular Screening Center, 2010)
Hit rate of the full screen: of about 320,000 compounds, about 8,000 (2.5%) were called active. No stated cut-off is given here; in the data, active means activation above about 47%; inactive means the rest. The sample as a whole holds a higher share of actives than the screen did.

Target: Aryl hydrocarbon receptor (Homo sapiens) (UniProt P35869)
Assay: AHR activators, primary screen, cell-based, luminescence, luciferase reporter, human (AID 2796);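 further: 0% = vehicle wells and 100% = reference agonist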
Details: AHR-responsive luciferase reporter cells, at 5 µM, hits give high values

Sequence of Aryl hydrocarbon receptor (Homo sapiens) (P35869 whole entry, looked up): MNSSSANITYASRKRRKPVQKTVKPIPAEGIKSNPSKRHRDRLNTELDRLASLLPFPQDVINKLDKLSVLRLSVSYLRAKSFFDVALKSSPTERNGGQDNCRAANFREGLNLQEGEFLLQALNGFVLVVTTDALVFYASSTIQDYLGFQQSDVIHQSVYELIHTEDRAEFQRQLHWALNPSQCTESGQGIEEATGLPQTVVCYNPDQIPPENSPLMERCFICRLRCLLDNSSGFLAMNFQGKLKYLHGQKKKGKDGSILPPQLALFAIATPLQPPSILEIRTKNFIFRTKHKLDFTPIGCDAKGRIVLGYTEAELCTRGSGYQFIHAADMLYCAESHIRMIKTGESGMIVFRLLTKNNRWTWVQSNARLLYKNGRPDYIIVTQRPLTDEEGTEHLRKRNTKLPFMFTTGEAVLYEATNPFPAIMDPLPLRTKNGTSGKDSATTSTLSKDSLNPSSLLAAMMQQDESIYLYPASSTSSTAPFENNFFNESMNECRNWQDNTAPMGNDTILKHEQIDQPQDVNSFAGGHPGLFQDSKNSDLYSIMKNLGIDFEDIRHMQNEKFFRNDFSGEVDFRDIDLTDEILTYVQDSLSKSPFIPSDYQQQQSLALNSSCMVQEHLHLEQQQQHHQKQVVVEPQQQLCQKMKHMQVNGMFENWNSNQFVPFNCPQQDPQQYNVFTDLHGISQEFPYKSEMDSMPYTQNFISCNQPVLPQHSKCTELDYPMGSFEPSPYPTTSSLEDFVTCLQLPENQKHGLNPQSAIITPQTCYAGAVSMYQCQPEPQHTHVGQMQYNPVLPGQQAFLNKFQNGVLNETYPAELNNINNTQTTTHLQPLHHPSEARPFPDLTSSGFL

activation, inactive:
Oc1c(Cl)cc(Cl)c(Cl)c1Cc1c(O)c(Cl)cc(Cl)c1Cl 0.28%
CC(C)CNc1ncnc2c1cnn2Cc1ccc(Cl)cc1 0%
O=C(Nc1cccc(-n2cnnn2)c1)c1cccnc1 4.54%
COc1nc(NCc2ccc(Cl)cc2)nc(OC)n1 -1.92%
COc1ccc(Nc2ncc(F)c(N3CCOCC3)n2)cc1 22.4%
COc1ccc(C)cc1-n1nnnc1SCc1nc2ccccc2c(=O)[nH]1 24.9%
O=C(Nc1nnc(COc2ccccc2)s1)Nc1ccccc1F 10.9%
Cc1cccc(NC(=O)c2ccc(S(=O)(=O)N(C)c3ccccc3)cc2)n1 13.7%
Cc1cc(S(=O)(=O)Nc2ccc(C(=O)NCC(c3ccco3)N3CCCC3)cc2)ccc1F (stereo not drawn) 2.37%
CCc1nn(CCCC(=O)Nc2ccc(C)c(C)c2)c(=O)c2cc3occc3n12 4.33%
CSCCC1NC2(C(=O)Nc3ccc(Cl)cc32)[C@@H]2C(=O)N(C3CCCC3)C(=O)[C@H]12 (stereo partly drawn) 8.17%
COCCN1CCn2c(nc3cc(NS(C)(=O)=O)ccc32)C1 4.78%
C[C@H]1CN([C@@H](C)CO)C(=O)Cc2cc(NC(=O)Cc3ccccc3)ccc2O[C@H]1CN(C)S(=O)(=O)c1cccs1 -0.6%
O=c1[nH]c(/C=C/c2cccc(Br)c2)nc2ccccc12 22.6%
Nc1ncnc2c1ncn2[C@@H]1O[C@H](CNCc2cccn2-c2nccs2)[C@@H](O)[C@H]1O -1.49%
O=C(/C=C/c1ccc(Cl)cc1)NCCCn1ccnc1 7.43%
CCOC(=O)C1(S(=O)(=O)c2ccc(Cl)cc2)CCN(Cc2ccccc2)CC1 0.91%
Cc1cccc(NC(=O)c2ccc3nsnc3c2)c1C 10.3%
CN(CCC1CCOCC1)C(=O)CC1C(=O)NCCN1Cc1cccc(F)c1 (stereo not drawn) -2.39%
CC(=O)N[C@H]1[C@H]([C@H](O)[C@H](O)CO)OC(C(=O)O)=C[C@@H]1O 0.57%
COC(=O)c1sccc1NC(=S)Nc1ccc(C)cc1 1.83%
CCOc1ccccc1NC(=O)CCS(=O)(=O)c1cccc2nsnc12 11.7%
CN(CC(=O)Nc1ccc(Cl)cc1)CC(=O)Nc1cccc2ccccc12 5.21%
O=C(Nc1nnc(-c2ccccc2)o1)c1cccc(S(=O)(=O)N2CCOCC2)c1 2.09%
CCOc1cccc(C(=O)Nc2nnc(-c3cccs3)s2)c1 37.1%
COc1ccccc1CNC(=O)c1ccc(CS(=O)(=O)c2ccccc2)o1 -0.56%
COc1ccc(Nc2ncnc3sc(C)cc23)cc1 37%
O=S(=O)(c1ccc(Br)cc1)c1nc(-c2ccccc2)oc1N1CCOCC1 3.81%
Cc1cc(C(=O)NNS(=O)(=O)c2ccccc2C(F)(F)F)nn1C(C)(C)C 33.2%
CC1CC(=O)Nc2ccccc2N1C(=O)COc1ccc2cc(Br)ccc2c1 (stereo not drawn) 2.14%
Cn1nc(C(F)(F)F)c2cc(C(=O)N3CCOCC3)sc21 -0.43%
O=C1CCN(Cc2ccc([N+](=O)[O-])cc2)CCN1[C@H](CO)Cc1ccccc1 0.87%
COc1ccccc1NC(=O)C(C)OC(=O)c1ccc(-n2cnnn2)cc1 (stereo not drawn) -0.41%
O=C(N/N=C/c1ccc2c(c1)OCO2)C(=O)N1CCCC1 38.1%
O=C(Cn1nnc(N2CCCCC2)n1)c1ccc(Cl)c(Cl)c1 -3.18%
O=C(CCN1C(=O)c2ccccc2C1=O)NCCCn1ccnc1 6.16%
CSCCC(Nc1ccc(S(=O)(=O)N2CCOCC2)cc1[N+](=O)[O-])C(=O)OCC(=O)N(C(C)C)C(C)C (stereo not drawn) -0.88%
COc1ccc(-c2cc(C(=O)NCCCn3ccnc3)no2)cc1 15.1%
O=C(N/N=C/c1cccc(Br)c1)c1ccc(N2CCCC2=O)cc1 -0.14%
c1c2c(cc3sc(N4CCCCC4)nc13)OCCO2 -13.2%
COc1ccc2[nH]c(C(=O)Nc3ccccc3Cl)cc2c1 21%
Cc1ccccc1N1C(=O)C(Oc2ccc(Cl)cc2)C1CNCC1CCCO1 (stereo not drawn) -0.77%
CCOC(=O)c1cc(NC(=O)c2ccc(Cl)cc2)c(=O)oc1-c1ccccc1 -1.16%
O=C(c1snnc1-c1ccccc1)N1CCOCC1 2.54%
O=C(CCn1c(=S)[nH]c2cc3c(cc2c1=O)OCO3)NCc1ccc(Cl)cc1 -0.55%
CCOc1c2ccc(C(=O)NC3CCCc4ccccc43)cc2nn1CC (stereo not drawn) 7.2%
O=C1c2cccc3cccc(c23)C(=O)N1c1cccc(O)c1 -1.76%

activation, active:
Cc1ccc(-c2csc(-c3c[nH]c4ccccc34)n2)cc1 74.3%
CN(C)c1nc(Nc2ccc(Cl)c(Cl)c2)nc(N(C)C)n1 130%
CC(=O)Nc1ccc(-c2nc3ccccc3o2)cc1 80.5%
C/C(=N\Nc1nc(Nc2ccccc2)nc(N2CCOCC2)n1)c1cccs1 56.8%
c1ccc(NCc2cccc3ccccc23)nc1 67.9%
C(=N\Nc1ccc2ccccc2n1)/c1ccc2c(c1)OCO2 101%
COc1cccc(-n2c(SCC(=O)NC3CCCCC3)nc3n[nH]c(C)c3c2=N)c1 104%
CCN1/C(=C/C(=S)Nc2ccccc2)Sc2ccccc21 60.2%
CCOc1cccc(C(=O)Nc2cnn(Cc3ccccc3)c2)c1 47.8%
c1ccc(-c2cn3c(n2)CCc2ccc4cccnc4c2-3)cc1 64%
C/C(=N/NC(=O)c1ccc(Br)o1)c1ccc(C)o1 52.7%
